“And” between values parts separate entries of the source, which are not always exact repeats. Identical values can stand only once. Results filed as inconclusive are left out. A call without a number means that no potency is given here. A structure can be active in one record and inactive in another. The source made the active and inactive calls. Unless noted, the call rests on the fitted dose curve; in most records, active means well fitted curve in the direction sought with a large enough effect in the repeat runs; inconclusive means weak or mixed curves; inactive means no such curve, though single readings can be large; an effect the other way counts as inactive or inconclusive.
What was measured:
[1] = target: Estrogen receptor beta (Homo sapiens) (UniProt Q92731); experiment: qHTS assay to identify small molecule agonists of the estrogen receptor beta (ER-beta) signaling pathway (AID 1259377; active means well fitted activation curve with a large enough effect in the signal ratio in the repeat runs, not every such curve was filed as active; the % refers to the signal ratio)
Sequence of Estrogen receptor beta (Homo sapiens) (Q92731 whole entry, looked up, the tested form may be a part): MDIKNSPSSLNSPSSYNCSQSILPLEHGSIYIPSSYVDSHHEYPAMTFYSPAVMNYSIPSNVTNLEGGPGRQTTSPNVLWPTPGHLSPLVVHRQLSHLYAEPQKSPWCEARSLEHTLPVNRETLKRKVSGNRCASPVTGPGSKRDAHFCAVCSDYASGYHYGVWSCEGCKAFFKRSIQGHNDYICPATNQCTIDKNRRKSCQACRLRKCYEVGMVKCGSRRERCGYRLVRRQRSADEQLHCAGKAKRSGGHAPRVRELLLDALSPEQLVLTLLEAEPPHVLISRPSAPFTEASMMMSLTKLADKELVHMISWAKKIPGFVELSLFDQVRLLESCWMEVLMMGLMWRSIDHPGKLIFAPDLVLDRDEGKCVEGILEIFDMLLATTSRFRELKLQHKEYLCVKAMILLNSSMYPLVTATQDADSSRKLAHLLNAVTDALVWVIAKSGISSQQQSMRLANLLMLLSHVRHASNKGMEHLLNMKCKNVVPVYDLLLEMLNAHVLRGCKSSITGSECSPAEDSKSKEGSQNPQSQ
Method in brief: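 Agonist mode cell assay in GripTite HEK293T cells expressing an ER-beta fusion that drives beta-lactamase from an Upstream Activator Sequence; 16 hr compound exposure at 37C, then 2 h LiveBLAzer B/G FRET substrate at room temperature, fluorescence read-out.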

[2] = qHTS assay to identify small molecule agonists of the androgen receptor (AR) signaling pathway in the presence of an antagonist - cell viability counter screen (AID 1259379); further: nearly all actives have a fitted effect of over 25% in size; further: potency means the concentration at half of the fitted maximal effect
Method in brief: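 Counter screen for cell viability run in parallel with the AR agonist-mode luciferase assay. MDA-kb2 cells were co-treated with nilutamide (3.0uM final) and compounds, then incubated 16 hr at 37C, and CellTiter-Fluor fluorescence was measured.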

[3] = qHTS assay to identify small molecule agonists of the estrogen receptor beta (ER-beta) signaling pathway - cell viability counter screen (AID 1259380); further: nearly all actives have a fitted effect of over 30% in size; further: potency means the concentration at half of the fitted maximal effect
Method in brief: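 In this qHTS counter screen, HEK293T cells carrying an ER-beta/UAS beta-lactamase reporter, grown in 2% charcoal-stripped FBS, received compound for 16 hr; ATP-based CellTiter-Glo luminescence was then read after 30 min at room temperature.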

[4] = target: Androgen receptor (Homo sapiens) (UniProt P10275); experiment: qHTS assay to identify small molecule agonists of the androgen receptor (AR) signaling pathway in the presence of an antagonist (AID 1259381; calls by dose curve; further: nearly all actives have a fitted effect of over 15% in size)
Sequence of Androgen receptor (Homo sapiens) (P10275 whole entry, looked up): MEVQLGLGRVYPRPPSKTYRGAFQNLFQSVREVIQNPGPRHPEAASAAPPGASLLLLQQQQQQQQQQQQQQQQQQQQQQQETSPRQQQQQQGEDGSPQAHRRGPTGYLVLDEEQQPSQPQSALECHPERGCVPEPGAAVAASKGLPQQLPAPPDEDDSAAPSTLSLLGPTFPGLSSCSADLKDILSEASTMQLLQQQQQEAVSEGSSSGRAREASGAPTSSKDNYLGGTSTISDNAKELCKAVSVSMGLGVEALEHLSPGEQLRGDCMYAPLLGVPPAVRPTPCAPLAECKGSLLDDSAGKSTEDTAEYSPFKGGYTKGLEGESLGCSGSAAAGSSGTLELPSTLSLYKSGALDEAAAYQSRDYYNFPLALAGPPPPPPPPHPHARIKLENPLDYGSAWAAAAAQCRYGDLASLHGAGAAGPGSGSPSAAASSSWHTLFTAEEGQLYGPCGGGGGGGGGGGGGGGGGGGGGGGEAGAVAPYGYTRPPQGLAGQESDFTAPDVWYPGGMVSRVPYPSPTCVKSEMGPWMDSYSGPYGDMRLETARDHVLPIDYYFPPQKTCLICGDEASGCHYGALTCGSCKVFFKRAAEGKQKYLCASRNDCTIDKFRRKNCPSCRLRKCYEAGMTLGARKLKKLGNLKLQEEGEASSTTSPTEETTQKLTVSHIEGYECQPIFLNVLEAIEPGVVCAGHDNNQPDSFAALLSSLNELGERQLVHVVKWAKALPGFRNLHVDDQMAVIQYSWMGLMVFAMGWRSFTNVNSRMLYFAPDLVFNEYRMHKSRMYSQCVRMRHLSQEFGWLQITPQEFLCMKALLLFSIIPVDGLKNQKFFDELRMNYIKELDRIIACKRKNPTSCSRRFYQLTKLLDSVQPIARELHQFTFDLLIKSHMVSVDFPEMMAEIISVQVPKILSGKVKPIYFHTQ
Method in brief: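 AR antagonist background: nilutamide 3.0uM final. Cell line: MDA-kb2, MMTV-driven luciferase, responsive to both AR and GR. Exposure 16hr, 37C, no CO2; ONE-Glo luminescence.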

[5] = qHTS assay to identify small molecule antagonists of the estrogen receptor beta (ER-beta) signaling pathway - cell viability counter screen (AID 1259382); further: nearly all actives have a fitted effect of over 55% in size; further: potency means the concentration at half of the fitted maximal effect
Method in brief: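 HEK293T ER-beta-UAS-bla, 2% charcoal-stripped FBS; compounds + 1nM E2 16 hr 37C; CellTiter-Glo luminescence, 30 min RT.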

[6] = qHTS assay to identify small molecule agonists or antagonists of the thyroid stimulating hormone receptor (TSHR) signaling pathway - wild type cell line counter screen (AID 1259384; calls by dose curve)
Method in brief: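 Wild-type Hek293 cells, 800/well, 18 h at 37C, then compound with Ro20-1724 for 30 min RT. cAMP by HTRF (cAMP-d2/anti-cAMP cryptate), 1 h RT, fluorescence read. 15 concentrations, triplicates.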

[7] = target: Thyrotropin receptor (Homo sapiens) (UniProt P16473); experiment: qHTS assay to identify small molecule antagonists of the thyroid stimulating hormone receptor (TSHR) signaling pathway (AID 1259385; calls by dose curve; further: nearly all actives have a fitted effect of over 20% in size; further: potency means the concentration at half of the fitted maximal effect)
Sequence of Thyrotropin receptor (Homo sapiens) (P16473 whole entry, looked up): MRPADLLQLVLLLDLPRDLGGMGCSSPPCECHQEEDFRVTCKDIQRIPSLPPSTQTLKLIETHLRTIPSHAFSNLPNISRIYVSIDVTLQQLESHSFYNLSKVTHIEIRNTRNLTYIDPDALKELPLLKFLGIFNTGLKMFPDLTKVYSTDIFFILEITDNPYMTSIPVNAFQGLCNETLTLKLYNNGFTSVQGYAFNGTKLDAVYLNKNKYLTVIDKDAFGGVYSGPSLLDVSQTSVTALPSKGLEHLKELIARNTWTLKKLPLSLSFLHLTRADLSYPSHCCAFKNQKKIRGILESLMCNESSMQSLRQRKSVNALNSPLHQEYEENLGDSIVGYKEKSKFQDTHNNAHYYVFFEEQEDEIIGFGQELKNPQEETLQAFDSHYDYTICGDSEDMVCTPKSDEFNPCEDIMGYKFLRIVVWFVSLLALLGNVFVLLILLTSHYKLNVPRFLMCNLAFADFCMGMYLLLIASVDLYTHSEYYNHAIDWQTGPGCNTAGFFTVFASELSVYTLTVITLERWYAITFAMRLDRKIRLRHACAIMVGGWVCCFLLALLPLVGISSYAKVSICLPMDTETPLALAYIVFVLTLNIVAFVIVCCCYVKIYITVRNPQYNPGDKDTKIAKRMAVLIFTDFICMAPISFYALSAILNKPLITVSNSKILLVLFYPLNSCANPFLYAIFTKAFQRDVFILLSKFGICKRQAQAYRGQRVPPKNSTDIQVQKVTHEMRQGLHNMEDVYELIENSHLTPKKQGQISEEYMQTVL
Method in brief: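 TSHR-HEK293 cells (800/well) plated 18 h, then compounds with Ro20-1724 and TSH at 1.5 ng/mL final, 30 min at room temperature. cAMP quantified by HTRF (cAMP-d2/anti-cAMP-cryptate, 1 h); 15 concentrations in triplicate.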

[8] = qHTS assay to identify small molecule agonists of the estrogen receptor alpha (ER-alpha) signaling pathway in the presence of an antagonist - cell viability counter screen (AID 1259386);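 further: cells exposed to compounds for 22 h at 37 °C before the viability read; nearly all actives have a fitted effect of over 30% in size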; further: potency means the concentration at half of the fitted maximal effect
Method in brief: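 Steps: 5-day stripped-FBS culture; seed and incubate 24hr; add ICI-182,780 (10.0nM final); pin 15-point compound titration; incubate 22hr at 37C; add CellTiter-Fluor at 21hr; read fluorescence.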

[9] = target: Progesterone receptor (Homo sapiens) (UniProt P06401); experiment: qHTS assay to identify small molecule agonists of the progesterone receptor (PR) signaling pathway (AID 1346784; calls by dose curve; further: nearly all actives have a fitted effect of over 30% in size)
Sequence of Progesterone receptor (Homo sapiens) (P06401 whole entry, looked up): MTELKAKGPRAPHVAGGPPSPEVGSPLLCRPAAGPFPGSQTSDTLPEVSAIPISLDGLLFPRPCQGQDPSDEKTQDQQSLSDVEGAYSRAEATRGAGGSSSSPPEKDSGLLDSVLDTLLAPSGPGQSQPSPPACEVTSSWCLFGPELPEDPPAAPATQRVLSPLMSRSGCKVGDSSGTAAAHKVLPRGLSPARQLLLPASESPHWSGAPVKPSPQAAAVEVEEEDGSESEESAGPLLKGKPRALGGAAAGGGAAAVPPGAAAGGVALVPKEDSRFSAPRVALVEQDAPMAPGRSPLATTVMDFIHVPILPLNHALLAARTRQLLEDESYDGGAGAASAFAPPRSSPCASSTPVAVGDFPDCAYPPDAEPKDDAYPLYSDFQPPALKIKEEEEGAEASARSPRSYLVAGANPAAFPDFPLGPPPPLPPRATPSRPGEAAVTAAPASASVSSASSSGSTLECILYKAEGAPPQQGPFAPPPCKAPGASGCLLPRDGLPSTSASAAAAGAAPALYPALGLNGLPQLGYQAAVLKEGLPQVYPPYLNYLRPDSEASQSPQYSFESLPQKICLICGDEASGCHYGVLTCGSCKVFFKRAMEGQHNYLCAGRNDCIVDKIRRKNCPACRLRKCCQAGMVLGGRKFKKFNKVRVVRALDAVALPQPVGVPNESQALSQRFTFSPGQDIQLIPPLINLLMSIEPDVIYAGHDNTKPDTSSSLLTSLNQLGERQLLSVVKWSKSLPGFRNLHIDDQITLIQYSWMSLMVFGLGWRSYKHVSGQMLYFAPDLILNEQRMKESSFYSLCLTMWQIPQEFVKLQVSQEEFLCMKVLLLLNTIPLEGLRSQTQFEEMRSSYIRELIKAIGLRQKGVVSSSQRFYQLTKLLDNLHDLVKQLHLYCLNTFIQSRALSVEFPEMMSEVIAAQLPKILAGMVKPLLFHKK
Method in brief: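 Cells (PR-UAS-bla HEK 293T, GripTite) were plated in assay medium containing 2% charcoal-stripped FBS and incubated 6 hr. Test compounds in DMSO were added for 16 hr at 37C. FRET substrate was then loaded for 2 hr at room temperature before fluorescence reading.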

[10] = target: Progesterone receptor (Homo sapiens) (UniProt P06401); experiment: qHTS assay to identify small molecule antagonists of the progesterone receptor (PR) signaling pathway (AID 1346795; active means well fitted inhibition curve with a large enough effect in the signal ratio in the repeat runs, not every such curve was filed as active; the % refers to the signal ratio; further: potency means the concentration at half of the fitted maximal effect)
Method in brief: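 Antagonist mode: compounds tested against 1 nM (final) promegestone stimulation in HEK293T cells expressing PR-UAS-bla reporter, 16 hr at 37C, 5% CO2; beta-lactamase activity detected via B/G FRET substrate after 2 hr at room temperature.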

[11] = qHTS assay to identify small molecule antagonists of the progesterone receptor (PR) signaling pathway - cell viability counter screen (AID 1346798); further: series mostly up to about 92 µM; nearly all actives have a fitted effect of over 50% in size
Method in brief: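 Counter screen for cytotoxicity: viability of PR-UAS-bla HEK293T cells was measured with CellTiter-Glo luminescence following 16 hr compound exposure in the presence of R5020.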

[12] = qHTS assay to identify small molecule agonists of the progesterone receptor (PR) signaling pathway - cell viability counter screen (AID 1346799; calls by dose curve; further: nearly all actives have a fitted effect of over 45% in size)
Method in brief: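 Cells (PR-UAS-bla HEK293T) are plated at 3,000/well in 2% charcoal-stripped FBS medium, rested 6 hr, dosed and incubated 16 hr at 37C. CellTiter-Glo is then added and luminescence measured after 30 min at room temperature.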

[13] = qHTS assay to identify small molecule antagonists of the TGF-beta/Smad signaling pathway - cell viability counter screen (AID 1346824); further: nearly all actives have a fitted effect of over 50% in size
Method in brief: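 SBE-bla HEK 293T cells, incubated overnight, then compound plus 0.25 ng/mL TGF-beta1 (stock added) for 5 hr at 37 C. Viability was read in the same wells by CellTiter-Glo luminescence after 30 min at room temperature.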

[14] = qHTS assay to identify small molecule agonists of the TGF-beta/Smad signaling pathway - cell viability counter screen (AID 1346829); further: top concentration of the series differs between compounds; nearly all actives have a fitted effect of over 45% in size
Method in brief: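 Compound-treated SBE-bla HEK 293T cells (5 hr, 37 C) were assessed for viability with CellTiter-Glo in parallel with the reporter read.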

[15] = qHTS assay to identify small molecule agonists of the TGF-beta/Smad signaling pathway (AID 1346859; active means well fitted activation curve with a large enough effect in the signal ratio in the repeat runs, not every such curve was filed as active; the % refers to the signal ratio; further: series mostly up to about 77 µM)
Method in brief: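 Reporter line: HEK 293T with stably integrated SBE-controlled beta-lactamase. Compound exposure lasts 5 hr at 37 C and 5% CO2; substrate loading follows for 2 hr at room temperature, with emission read at 460 and 530 nm.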

[16] = target: Thyrotropin-releasing hormone receptor (Homo sapiens) (UniProt P34981); experiment: qHTS assay to identify small molecule antagonists of the thyrotropin-releasing hormone receptor (TRHR) signaling pathway (AID 1346877; active means well fitted inhibition curve with a large enough effect in the repeat runs, not every such curve was filed as active; further: series mostly up to about 51 µM)
Sequence of Thyrotropin-releasing hormone receptor (Homo sapiens) (P34981 whole entry, looked up): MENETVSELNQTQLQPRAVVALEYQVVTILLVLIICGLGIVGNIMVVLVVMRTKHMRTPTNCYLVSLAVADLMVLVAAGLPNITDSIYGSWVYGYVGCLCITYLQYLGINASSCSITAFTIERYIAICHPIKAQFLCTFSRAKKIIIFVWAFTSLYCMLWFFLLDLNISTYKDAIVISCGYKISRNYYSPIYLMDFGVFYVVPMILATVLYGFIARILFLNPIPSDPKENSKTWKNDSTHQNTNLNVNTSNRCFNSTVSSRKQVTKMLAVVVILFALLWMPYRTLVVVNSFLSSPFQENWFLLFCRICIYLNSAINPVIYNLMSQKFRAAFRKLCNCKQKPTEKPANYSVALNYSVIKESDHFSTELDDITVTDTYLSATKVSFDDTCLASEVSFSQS
Method in brief: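 Human TRHR in HEK293 cells; inhibition of the intracellular calcium rise triggered by 1 nM TRH was followed by fluorescence over 3 min. Compounds were run at 15 concentrations, three replicates each.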

[17] = target: Thyrotropin-releasing hormone receptor (Homo sapiens) (UniProt P34981); experiment: qHTS assay to identify small molecule agonists of the thyrotropin-releasing hormone receptor (TRHR) signaling pathway (AID 1346891; calls by dose curve;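 further: HEK293 cells expressing TRHR with calcium dye readout; series mostly up to about 58 µM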)
Method in brief: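 Cells: TRHR-Hek293, seeded and incubated 18 h. Dye loading: 2 h at 37 °C. Compound added from DMSO stock by pin tool. Read-out: kinetic calcium fluorescence over 3 min.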

[18] = Human pregnane X receptor (PXR) small molecule agonists, qHTS cell viability counter screen (AID 1346977); further: nearly all actives have a fitted effect of over 50% in size; further: potency means the concentration at half of the fitted maximal effect
Method in brief: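 Cytotoxicity counter screen run in the same wells as the PXR luciferase assay, using PXR-Luc HepG2 cells in charcoal-stripped serum medium. Viability: CellTiter-Fluor fluorescence after 24hr compound treatment.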

[19] = target: Estrogen receptor beta (Homo sapiens) (UniProt Q92731); experiment: qHTS assay to identify small molecule antagonists of the estrogen receptor beta (ER-beta) signaling pathway (AID 1259378; active means well fitted inhibition curve with a large enough effect in the signal ratio in the repeat runs, not every such curve was filed as active; the % refers to the signal ratio; further: potency means the concentration at half of the fitted maximal effect)
Method in brief: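 ER-beta-UAS-bla HEK293T cells in 2% charcoal-stripped FBS medium treated with compound plus 1nM final 17-beta-estradiol for 16 hr at 37C. Beta-lactamase reporter read by FRET substrate fluorescence after 2 hours at room temperature.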

[20] = target: Estrogen receptor (Homo sapiens) (UniProt P03372); experiment: qHTS assay to identify small molecule agonists of the estrogen receptor alpha (ER-alpha) signaling pathway in the presence of an antagonist (AID 1259383; calls by dose curve; further: top concentration of the series differs between compounds; nearly all actives have a fitted effect of over 15% in size)
Sequence of Estrogen receptor (Homo sapiens) (P03372 whole entry, looked up): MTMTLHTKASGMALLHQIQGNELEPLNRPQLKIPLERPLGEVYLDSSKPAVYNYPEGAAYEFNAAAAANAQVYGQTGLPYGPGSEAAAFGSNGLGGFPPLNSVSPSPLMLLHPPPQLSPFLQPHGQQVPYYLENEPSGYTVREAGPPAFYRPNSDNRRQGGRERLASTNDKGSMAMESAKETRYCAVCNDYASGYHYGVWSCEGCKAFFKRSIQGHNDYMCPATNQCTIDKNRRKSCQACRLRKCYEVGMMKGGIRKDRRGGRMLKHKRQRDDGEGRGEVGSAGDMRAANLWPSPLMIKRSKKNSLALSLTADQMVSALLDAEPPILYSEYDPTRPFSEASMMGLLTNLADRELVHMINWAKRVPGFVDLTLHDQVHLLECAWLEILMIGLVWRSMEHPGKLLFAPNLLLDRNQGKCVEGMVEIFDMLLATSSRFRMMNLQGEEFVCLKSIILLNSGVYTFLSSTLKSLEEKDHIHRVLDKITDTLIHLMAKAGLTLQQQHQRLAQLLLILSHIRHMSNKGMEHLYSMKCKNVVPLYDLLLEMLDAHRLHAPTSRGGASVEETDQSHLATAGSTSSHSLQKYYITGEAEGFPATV
Method in brief: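 ER-alpha agonism measured under antagonist challenge: 10.0nM ICI-182,780 (final) plus compound, 15 concentrations, 22hr, VM7Luc4E2 ERE-luciferase cells. Read by luminescence.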

Row | SMILES | Potency [1] | Potency [2] | Potency [3] | outcome [4] | Potency [5] | Potency [6] | Potency [7] | Potency [8] | Potency [9] | Potency [10] | Potency [11] | Potency [12] | Potency [13] | Potency [14] | Potency [15] | Potency [16] | outcome [17] | Potency [18] | Potency [19] | Potency [20]
1 | CCOP(=S)(OCC)OP(=S)(OCC)OCC | inactive | inactive | inactive | inactive | inactive | inactive | inactive | inactive | inactive | inactive | inactive | inactive | inactive | inactive | inactive | inactive | inactive | inactive | – | –
2 | O=[N+]([O-])/N=C1\NCCN1Cc1ccc(Cl)nc1 | inactive | inactive | inactive | inactive | inactive | inactive | inactive | inactive | inactive | inactive | inactive | inactive | inactive | inactive | inactive | inactive | inactive | inactive | – | –
3 | Cc1cc(Cl)ccc1N=CN(C)C | inactive | inactive | inactive | – | inactive | inactive | inactive | inactive | inactive | inactive | inactive | inactive | inactive | inactive | inactive | inactive | inactive | inactive | inactive | –
4 | C=C(C)C#N | inactive | inactive | inactive | – | inactive | inactive | inactive | inactive | inactive | inactive | inactive | inactive | inactive | inactive | inactive | inactive | inactive | inactive | – | inactive
5 | Cc1ccc([N+](=O)[O-])cc1 | inactive | inactive | inactive | – | inactive | inactive | inactive | inactive | inactive | inactive | inactive | inactive | inactive | inactive | inactive | inactive | inactive | inactive | inactive | inactive
6 | OC(c1ccc(Cl)cc1)(c1cncnc1)c1ccccc1Cl (stereo not given) | inactive | 24.8 µM (active) and inactive | 49.4 µM (active) | – | 62.2 µM (active) and inactive | – | – | inactive | inactive | 13.7 µM (active) | inactive | – | inactive | inactive | inactive | inactive | inactive | inactive | 24.3 µM (active) | inactive
7 | O=P(OCCCl)(OCCCl)OCCCl | inactive | inactive | inactive | – | inactive | – | – | inactive | inactive | inactive | inactive | inactive | inactive | inactive | inactive | inactive | inactive | inactive | inactive | –
8 | CCCCSP(=O)(SCCCC)SCCCC | inactive | inactive | inactive | – | inactive | inactive | – | inactive | inactive | 23.8 µM (active) and 24.3 µM (active) | inactive | inactive | inactive | inactive | inactive | inactive | inactive | inactive | – | –
9 | Clc1ccccc1-c1nnc(-c2ccccc2Cl)nn1 | inactive | inactive | inactive | – | inactive | inactive | inactive | inactive | inactive | inactive | inactive | inactive | inactive | inactive | inactive | inactive | inactive | inactive | – | –
10 | [CH3][Sn]([Cl])([Cl])[Cl] | inactive | inactive | inactive | – | inactive | inactive | inactive | inactive | inactive | inactive | inactive | inactive | inactive | inactive | inactive | inactive | inactive | inactive | – | –
11 | COP(=O)(NC(C)=O)SC (stereo not given) | inactive | inactive | inactive | – | inactive | – | – | inactive | inactive | inactive | inactive | inactive | inactive | inactive | inactive | inactive | inactive | inactive | – | –
12 | O=[N+]([O-])c1ccc(Nc2ccccc2)cc1 | inactive | 30.9 µM (active) and 30.6 µM (active) | inactive | – | inactive | inactive | inactive | 27.5 µM (active) and 27.3 µM (active) | inactive | – | inactive | – | inactive | inactive | inactive | inactive | inactive | 39.8 µM (active) and 48.6 µM (active) | – | –
13 | Nc1ncn[nH]1 | inactive | inactive | inactive | – | inactive | inactive | inactive | inactive | inactive | inactive | inactive | inactive | inactive | inactive | inactive | – | – | inactive | – | –
14 | CCN(CC)C(=O)C(C)Oc1cccc2ccccc12 (stereo not given) | inactive | inactive | inactive | – | inactive | inactive | inactive | – | inactive | – | inactive | inactive | inactive | inactive | inactive | inactive | inactive | inactive | – | –
15 | Oc1ccc(Cl)cc1Cc1ccccc1 | – | inactive | 54.5 µM (active) and 27.6 µM (active) | inactive | 48.6 µM (active) and 52.1 µM (active) | inactive | inactive and 55.1 µM (active) | inactive | inactive | 7.7 µM (active) and 10.6 µM (active) | inactive | – | inactive | inactive | inactive | inactive | inactive | 70.8 µM (active) and inactive | inactive | –
